# This excerpt belongs to a sample that is enriched for hits.
# nsP2pro inh: CHIKV nsP2 protease inhibition, primary qHTS; Q8JUX6; FRET peptide cleavage, nsP2pro, fluorescence 1 h; Potency, µM (highest dose often 24.9 µM), for the others: at the top dose activity change, negative = inhibition, usual class: inhibitors; 1.1% of 31,000 active; AID 1964107; also: nearly all actives have a fitted effect of over 60% in size
#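 Purified recombinant nsP2pro (150 nM final) in 10 mM Tris-HCl pH 8.0 with 0.01% Tween 20 was preincubated 15 min at room temperature with compound (7 concentrations, up to 25 uM). FRET peptide 2 substrate (2.5 uM final) was then added; fluorescence was read after 1 h.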
# nsP2 cell sec: cell-based CHIKV nsP2 protease inhibition, secondary; shares compounds with nsP2pro inh; cell-based CHIKV nsP2 protease reporter assay; Potency, µM (top dose mostly 51.1 µM), for inactives: top-dose activity change, negative = inhibition, usual class: inhibitors; 10% of 450 active; also: nearly all actives have a fitted effect of over 70% in size
# NSP2 full ctr: full-length CHIKV NSP2 protease inhibition, selectivity | shares compounds with nsP2pro inh | Potency, µM (top dose mostly 50.7 µM), for the others: at the highest dose activity change, negative = inhibition, usual class: inhibitors | Full-length CHIKV NSP2 protease enzymatic counterscreen | AID 1964101 | 39% of 410 active; also: nearly all actives have a fitted effect of over 65% in size
# Furin counter: human furin inhibition, counterscreen for nsP2pro inhibitors. shares compounds with nsP2pro inh. Recombinant human furin enzymatic counterscreen, fluorogenic substrate. Potency, µM (doses to about 50.6 µM), without a hit: top-dose activity change, negative = inhibition, most hits filed as inhibitors. 6% of 410 active. AID 1964102
# NS23 peptide cs: blocks CHIKV nsP2 protease cleavage of endogenous NS2/3 peptide; shares compounds with nsP2pro inh; Purified CHIKV nsP2 protease, endogenous NS2/3 peptide cleavage; Potency, µM (series often up to 51 µM), for the others: at the highest dose activity change, negative = inhibition, most hits filed as inhibitors; 34% of 410 active; AID 1964103; also: nearly all actives have a fitted effect of over 55% in size
# Papain cs: papain protease inhibition, counterscreen for nsP2pro inhibitors. AID 1964104. purified papain protease activity, enzymatic inhibition. shares compounds with nsP2pro inh. 5% of 410 active. Potency, µM (series often up to 51 µM), inactives show at the highest dose activity change, negative = inhibition, hits mostly inhibitors
# nsP2pro conf qHTS: CHIKV nsP2 protease inhibition, confirmatory qHTS; AID 1964105; shares compounds with nsP2pro inh; 43% of 410 active; Potency, µM (series often up to 25.5 µM), without a hit: at the top dose activity change, negative = inhibition, most hits filed as inhibitors; CHIKV nsP2 protease enzymatic activity, qHTS; also: nearly all actives have a fitted effect of over 75% in size
# HCV NS3 4A cs: inhibits HCV NS3/4A protease in an nsP2pro selectivity counterscreen. shares compounds with nsP2pro inh. HCV NS3/4A protease biochemical counterscreen. Potency, µM (highest dose often 50.9 µM), most hits filed as inhibitors. 20% of 410 active. AID 1964106; also: nearly all actives have a fitted effect of over 55% in size
# * = called active by the depositor; i = inactive; ? = inconclusive; [ ] = remark or other dose. Calls follow the shape of the full dose curve. % is scaled to controls: 0 for no effect and ±100 for the full control effect; potency is read from the fitted curve at half-maximal effect.
SMILES,nsP2pro inh,others
CC(=O)Nc1ccc(CN2CC(Oc3ccc4c(c3)OCO4)C2)cc1,2%,
O=C(/C=C/c1ccc(O)c(O)c1)O[C@@H]1C[C@@](O)(C(=O)O)C[C@@H](O)[C@@H]1O,-6%,
Oc1ccc(CNc2ccc3ccccc3n2)c2cccnc12,i,
C=C(CCO[C@@H]1O[C@H](CO)[C@@H](O)[C@H](O)[C@H]1O)C(=O)O,?,nsP2 cell sec=-5%;NSP2 full ctr=-4%;Furin counter=6%;NS23 peptide cs=0%;Papain cs=-2%;nsP2pro conf qHTS=1%;HCV NS3 4A cs=i
CCCCCCCCCCCCCCCCCC(=O)O,?,nsP2 cell sec=5%;NSP2 full ctr=3.7µM*;Furin counter=5%;NS23 peptide cs=-19%;Papain cs=21µM*;nsP2pro conf qHTS=4µM*;HCV NS3 4A cs=i
Cc1nn(C)c(C)c1CN(Cc1ccnc2ccccc12)C1CC1,-15%,
CCCc1cc(C)[nH]c(=O)c1CNC(=O)c1cc(-c2ccnc(N3CCN(C)CC3)c2)cc2c1cnn2C(C)C,81%,
CC(C)C1CCC(CO)=CC1/C=C(\CO)C(=O)OCC1(O)CCC(C(C)C)C2C=C(C(=O)O)COC(=O)C21 (stereo unspecified),-13%[10 µM],
Cc1cnc(C(=O)NC2C[C@H]3CC[C@@H](C2)N3C(=O)c2ccccc2C)cn1 (stereo partly specified),-4%,
COCCCNC(=O)c1cnn(-c2ccc(F)cc2F)c1C1CCNCC1,52%,nsP2 cell sec=5%;NSP2 full ctr=16µM*;Furin counter=-6%;NS23 peptide cs=?;Papain cs=-4%;nsP2pro conf qHTS=?;HCV NS3 4A cs=?
CC(=O)OC1CC2C3(C)CCC(OC(=O)CC(=O)O)C(C)(C)C3CCC2(C)C2(C)CCC(C3(C)CCC(=O)O3)C12 (stereo unspecified),-7%[10 µM],
Cc1ccc(OCCn2c(CCNC(=O)Cc3cccc(F)c3)nc3ccccc32)cc1,-11%,
Oc1ccc(NCc2ccccc2OCc2ccccc2F)cc1,8.9µM*,nsP2 cell sec=?;NSP2 full ctr=23µM*;Furin counter=-3%;NS23 peptide cs=21µM*;Papain cs=-10%;nsP2pro conf qHTS=?;HCV NS3 4A cs=?
COc1ccc(C2c3c(N)nc(Cc4ccccc4)nc3Oc3ccc4ccccc4c32)cc1OC (stereo unspecified),-15%,
Cc1ccc(S(=O)(=O)c2ccc([N+](=O)[O-])o2)cc1,0.56µM*,nsP2 cell sec=?;NSP2 full ctr=1.5µM*;Furin counter=-11%;NS23 peptide cs=4.6µM*;Papain cs=?;nsP2pro conf qHTS=0.56µM*;HCV NS3 4A cs=i
C=C(C)C(=O)OC1CC(CO)CCC/C(CO)=C/C2OC(=O)C(=C)C21 (stereo unspecified),-20%,
Cc1cc(OCCN(C)C)c(C)c2c1CC[C@@H]([C@H](C)C(=O)NCc1cccs1)C2,37%[39.2 µM],
O=C1c2ccccc2C(=O)N1c1cccnc1,i,
COc1cccc(Nc2cnc3ccc(-c4ccc(F)cc4)nn23)c1,72%[39.2 µM],
Fc1ccccc1C1=NC(c2ccc(C(F)(F)F)cc2)=Nc2ccccc2N1,-25%,
S=C(NC1CCCCC1)N[C@H]1CO[C@H]2[C@@H]1OC[C@@H]2n1nnnc1Oc1ccc(-n2ccnc2)cc1,40%,
COc1ccc(NC(=O)CN2C(=O)N/C(=C\c3cccn3-c3ccc(C(=O)NC#N)cc3)C2=O)cc1,i,
Cc1ccc(S(=O)(=O)/C=C/C#N)cc1,0.88µM*,nsP2 cell sec=?;NSP2 full ctr=0.92µM*;Furin counter=5%;NS23 peptide cs=4.6µM*;Papain cs=-5%;nsP2pro conf qHTS=0.28µM*;HCV NS3 4A cs=i
CCN(CC)C(=O)C(c1ccccc1)N1CCN(c2ccc(NC(=O)c3ccccc3-c3cccnc3)cc2F)CC1 (stereo unspecified),1%,
C[C@@H]1O[C@@H](O[C@H]2[C@@H]3C=CO[C@@H](O[C@@H]4O[C@H](CO)[C@@H](O)[C@H](O)[C@H]4O)[C@@H]3[C@@]3(CO)O[C@@H]23)[C@H](OC(=O)/C=C/c2ccc(O)c(O)c2)[C@H](O)[C@H]1O,?,nsP2 cell sec=-3%[17.6 µM];NSP2 full ctr=-2%[17.3 µM];Furin counter=-9%[17.3 µM];NS23 peptide cs=-13%[17.2 µM];Papain cs=-12%[17.2 µM];nsP2pro conf qHTS=-24%[8.62 µM];HCV NS3 4A cs=i
Cc1ccc(C(c2sc3nc(-c4ccco4)nn3c2O)N2CCOCC2)cc1 (stereo unspecified),?,nsP2 cell sec=-14%;NSP2 full ctr=-7%;Furin counter=-9%;NS23 peptide cs=1%;Papain cs=-19%;nsP2pro conf qHTS=-23%;HCV NS3 4A cs=i

# Screening results (PubChem BioAssay)
